Cruzain inh Det – cruzain (T. cruzi) inhibition with detergent; purified cruzain, Z-FR-AMC fluorescence, 0.01% Triton; P25779; 200,000 compounds, 0.43% hits; Potency, µM, for inactives: max response, negative = inhibition, usual class: inhibitors;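 further: plate controls were neutral wells for no effect and buffer without enzyme for full effect; nearly all actives have a fitted effect of over 40% in size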
Target sequence (P25779 123-467 limits assumed): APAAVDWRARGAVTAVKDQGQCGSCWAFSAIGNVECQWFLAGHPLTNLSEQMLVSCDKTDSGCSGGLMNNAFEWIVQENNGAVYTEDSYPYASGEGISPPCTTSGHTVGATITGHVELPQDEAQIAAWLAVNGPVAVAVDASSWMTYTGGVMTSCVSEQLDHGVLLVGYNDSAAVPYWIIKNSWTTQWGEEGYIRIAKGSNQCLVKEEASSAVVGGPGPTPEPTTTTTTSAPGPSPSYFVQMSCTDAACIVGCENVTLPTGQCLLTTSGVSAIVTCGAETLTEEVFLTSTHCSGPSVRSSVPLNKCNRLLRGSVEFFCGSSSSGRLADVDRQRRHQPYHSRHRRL
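Cysteine protease activity tested under reducing, mildly acidic conditions (100 mM sodium acetate pH 5.5, 5 mM DTT) plus 0.01% Triton X-100. Cruzain 1.5 nM; substrate Z-FR-AMC 2 uM; 15 min compound preincubation at room temperature.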
Cruzain noTriton – inhibitors of Trypanosoma cruzi cruzain without detergent | 200,000 compounds, 2.3% hits | purified cruzain, Z-FR-AMC fluorescence, no detergent | P25779 | Potency, µM, for the others: max response, negative = inhibition, actives largely listed as inhibitors | AID 1476;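 further: plate controls were enzyme without inhibitor for no effect and buffer without enzyme for full effect; nearly all actives have a fitted effect of over 40% in size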
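Purified cruzain at 1.5 nM, pre-incubated 15 min with compound at room temperature in 100 mM sodium acetate pH 5.5, 5 mM DTT, 0.00005% Triton X-100. Reaction started with 2 uM Z-FR-AMC; AMC fluorescence increase over 60 s gives rate.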
Starred values were filed as active, the others as inactive; ? = inconclusive. Most compounds without a hit are left out; they make up all but 2.4% or so of the library. The call rests on the fitted dose curve; in most records, active means well fitted curve in the direction sought with a large enough effect; inconclusive means small, poorly fitted or top-dose-only effect, or another doubt; inactive means no such curve, though single readings can be large; an effect the other way counts as inactive or inconclusive. Potency means the concentration at half of the fitted maximal effect.

SMILES	Cruzain inh Det	Cruzain noTriton
COC(=O)c1cc2oc3ccccc3c2n1CC(=O)Nc1ccc(F)c(Cl)c1	-3.7%	-10.3%
CCOc1ccc(C2SCC(=O)N2c2c(C)n(C)n(-c3ccccc3)c2=O)cc1 (stereo not given)	0.6%	-7.1%
COc1cccc(CNC(=O)CSc2nc(=O)[nH]c3c2CCC3)c1	0.0%	-15.1%
CCS(=O)(=O)N1Cc2ccccc2CC1C(=O)Nc1ccc(C)cc1 (stereo not given)	-2.6%	?
COc1ccccc1/C=C\C=N\n1c(-c2ccc(Cl)cc2Cl)n[nH]c1=S	-0.8%	31.6µM*
CC(Nc1oc(-c2ccc(COc3ccccc3)o2)nc1C#N)c1ccccc1 (stereo not given)	-2.7%	20µM*
CCOC(=O)C(NC(=O)CCC(=O)Nc1ccc(S(N)(=O)=O)cc1)C(O)c1ccccc1 (stereo not given)	0.5%	8.9%
COc1ccc(CNC(=O)C(=O)Nc2c3c(nn2-c2ccccc2)CSC3)cc1	-1.8%	25.1µM*
COC(=O)CS	1.9%	-0.6%
COC(=O)CSc1nc2ccccc2o1	7.9%	-0.9%
O=C(NCCO)c1ccc(Cl)c(Cl)c1	3.0%	-2.8%
CCOc1cccc2sc(N3CCN(C(=O)C(C)(C)C)CC3)nc12	0.7%	1.8%
Cc1ccc(-n2c(SCC(=O)N3CCC(C)CC3)nc3c([nH]c4ccccc43)c2=O)cc1	-0.2%	5.0%
CCCCn1c(SCC(=O)NCc2ccco2)nc2c(sc3ccccc32)c1=O	-1.8%	10µM*
Cc1ccc(S(=O)(=O)n2ccc(-c3cccc(OCc4c(F)cccc4Cl)c3)n2)cc1	4.8%	7.94µM*
COc1ccccc1CNC(=O)COc1cc(=O)n(C)c2ccccc12	1.8%	-1.6%
COc1cccc(NC(=O)Cn2c(=O)ccc3cc(S(=O)(=O)N4CCC(C)CC4)ccc32)c1	-4.0%	1.0%
COc1ccc(-c2csc(C3=C(O)CN(Cc4ccc(Cl)cc4)C3=N)n2)cc1OC	-6.2%	-10.2%
CCN(CC)CCNC(=O)C(=O)Nc1c2c(nn1-c1ccc(F)cc1)CSC2	-7.5%	2.7%
CNc1oc(C)nc1S(=O)(=O)c1ccc(C)cc1	-0.9%	-5.1%
O=C(Nc1ccc(-c2nc3ccccc3s2)c(O)c1)C1=COCCO1	15.8µM*	?
N=P(N1CCOCC1)(N1CCOCC1)C12CC3CC(CC(C3)C1)C2	28.2µM*	25.1µM*
CCOC(=O)c1ccc(N2CCN(c3cccc(Cl)c3)CC2)c(NC(=O)Nc2ccc(Cl)cc2)c1	0.6%	3.98µM*
Cc1nc(SCc2nc3ccccc3[nH]2)c2oc3ccccc3c2n1	?	15.8µM*
CCOC(=O)C1=C(Cc2ccc(Cl)cc2)C(=O)c2ccccc2C1=O	-7.3%	15.8µM*
SMILES	Cruzain inh Det	Cruzain noTriton
CCOC(=O)C1CCCN(C(=O)c2c(C)nn(-c3ccc(F)cc3)c2-n2cccc2)C1 (stereo not given)	-1.1%	?
CCC(C)NC(=O)c1cc2c(Cl)nc3ccc(C)cc3c2s1 (stereo not given)	-1.1%	2.2%
Cn1cccc1-c1nc2ccc(NC(=O)c3ccco3)cc2[nH]1	-9.6%	-4.0%
CCOc1ccc(NC(=O)NCCc2c(C)nn(C)c2C)cc1	-0.9%	4.0%
COc1ccc(C(CC(=O)O)NC(=O)C2CCCCC2)cc1 (stereo not given)	3.5%	-5.5%
O=C(Nc1cccc(-c2nc3ccccc3[nH]2)c1)c1ccco1	-6.6%	-10.5%
CN1CCN(c2ccncc2S(=O)(=O)N2CCN(C)CC2)CC1	1.8%	3.0%
O=C(CSc1nc2ccsc2c(=O)n1Cc1ccccc1Cl)NCc1ccc(Cl)cc1	-3.1%	-4.9%
Cc1cccc(OCCCC(=O)Nc2ccc(S(N)(=O)=O)cc2)c1C	-4.3%	?
C=CCSc1nnc(NC(=O)CSc2ccccn2)s1	1.4%	-1.9%
Cc1cc2nnc(SCC(=O)Nc3ccc(F)c(Cl)c3)n2c2ccccc12	0.0%	-8.3%
O=C(O)CC[C@@H](C(=O)O)N1C(=O)[C@@H]2[C@@H]3CC[C@H](C3)[C@@H]2C1=O	4.8%	10.4%
Cc1ccc(CNC(=O)Cn2c(=O)n(Cc3ccccc3)c(=O)c3sc4ccccc4c32)cc1	-1.3%	4.9%
COc1ccc(-c2cc(=O)c3ccc(F)cc3[nH]2)cc1	-0.2%	0.1%
Cc1ccc(C)c2nc(SCC(=O)NCc3cccs3)c(C#N)cc12	5.0%	-18.9%
Cc1cc(-c2nc3cccnc3s2)ccc1NS(=O)(=O)c1ccc2c(c1)OCCO2	-4.4%	?
Cc1ccc(OCC(=O)Nc2cccc(OCc3cc(=O)n4cccc(C)c4n3)c2)cc1C	0.4%	-1.0%
CCN(CCCNC(=O)c1cc2cc3ccc(OC)cc3nc2s1)c1ccccc1	20µM*	31.6µM*
Cc1nnc(SCC(=O)N2CC(=O)Nc3ccccc32)n1-c1ccccc1	1.7%	-4.2%
Cc1cc(C)c(NC(=O)Cn2c(=O)n(Cc3ccc(C(=O)NCc4ccc5c(c4)OCO5)cc3)c(=O)c3ccccc32)c(C)c1	-1.5%	3.9%
O=c1[nH]c(CN2CCc3ccccc32)nc2scc(-c3cccs3)c12	-5.7%	10µM*
Cc1nc(NC(=O)c2ccc([N+](=O)[O-])cc2Cl)sc1C(=O)N(C)C	15.8µM*	-13.6%
Cc1ccc(C(=O)NCc2ccc3c(c2)OCO3)cc1S(=O)(=O)N1CCOCC1	-2.6%	9.5%
CC1(C)N=C(N)NC(Nc2ccc(Br)cc2)=N1	15.8µM*	20µM*
Cc1cc(C)cc(OCC(=O)Nc2ccc(N3CCN(S(C)(=O)=O)CC3)cc2)c1	-1.1%	15.8µM*
SMILES	Cruzain inh Det	Cruzain noTriton
COC(=O)COc1cccc(-n2cnnn2)c1	1.5%	7.5%
CCc1ccc(NC(=O)Cn2c(=O)n(-c3cc(OC)c(OC)c(OC)c3)c(=O)c3ccccc32)cc1	-2.7%	-0.9%
Cc1ccc(N2C(=O)C(Cl)=C(N3CCN(C)CC3)C2=O)c(C)c1	-25.7%	?
Cc1cc(C)nc(N/N=C/C2=C(N3CCOCC3)C(=C\c3ccc(Cl)cc3)/CC2)n1	-9.6%	-20.7%
CCOC(=O)c1sc2ncn(CC(=O)Nc3ccc(OCC)cc3)c(=O)c2c1C	-0.2%	-3.1%
COc1ccc(NC(=O)CCNS(=O)(=O)c2cccc3nsnc23)cc1Cl	-3.3%	-13.1%
S=C(Nc1ccccc1)Nc1ccc(OCc2ccccc2)cc1	5.1%	12.6µM*
COc1cccc(NC(=O)Cn2cc(C#N)c3ccccc32)c1	-3.8%	1.4%
O=C(COc1ccccc1)Nc1nnc2n1CCS2	-0.2%	6.3%
COc1ccc(-c2cn3cccnc3n2)cc1F	-21.5%	20µM*
CC(C)CC(c1nnnn1Cc1cccs1)N1CCN(c2nc3ccccc3s2)CC1 (stereo not given)	-4.9%	31.6µM*
c1ccc(CN2CN=C(Nc3nc4ccccc4s3)NC2)cc1	?	-8.3%
COc1ccc(NC(=O)c2ccc3c(c2)N(Cc2cccc(Cl)c2)C(=O)c2ccccc2S3(=O)=O)cc1Cl	-0.2%	3.16µM*
CCCn1c(SC(C(=O)Nc2cccc(OC)c2)c2ccccc2)nc2ccccc2c1=O (stereo not given)	-3.9%	10µM*
CCC(C)NC(=O)CCCc1nnc2n(CC(C)C)c(=O)c3sccc3n12 (stereo not given)	-0.2%	8.3%
COc1ccccc1[C@@H]1C(c2ccccc2)=NN(c2ccc(Br)cc2)[C@H]1C(=O)N1CCOC1=O	0.0%	17.8µM*
COc1ccc(CCNC(=O)c2ccc(Cn3c(=O)c4ccccc4n(Cc4ccc(F)cc4Cl)c3=O)cc2)cc1OC	-2.2%	0.1%
Cc1ccc(NC(=O)N2CC3CCCN3c3ccccc32)cc1Cl (stereo not given)	-16.4%	31.6µM*
O=C(CCN1Cc2ccccc2C1)c1ccc2c(c1)OCCO2	-25.2%	?

Screening data from PubChem.
